Laboratory results as given in PubChem BioAssay AID493185 (National Center for Advancing Translational Sciences (NCATS), 2011).
Unmarked numbers belong to inactive results. The call rests on the fitted dose curve; in most records, active means well fitted activation curve with a large enough effect; inconclusive means small, poorly fitted or top-dose-only effect; inactive means no such curve, though single readings can be large or run the other way.

Assay: Counterscreen for Identifying a Potential Treatment of Ataxia-Telangiectasia: Hit Validation; further: 0% is about no effect
Conditions: cell-free AlphaLISA/AlphaScreen artifact counterscreen, PBS only, no cells; series mostly up to 76.9 µM; activation: at the top concentration
In short: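 Without cells, compounds at up to 76.7 uM final were combined with premixed anti-pKAP1/anti-KAP1 AlphaLISA bead reagents, protease inhibitors and lysis buffer; signal read after 6 hr at 25C to flag assay-platform artifacts.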

Compound | activation [%]
FC(F)(F)c1cccc(OCC2CNC(=S)O2)c1 (stereo not given) | -12.3
CSc1nc2ccccc2nc1N(C)S(=O)(=O)c1ccc(C)cc1 | 19.5
Cn1cc(S(=O)(=O)Nc2ccc(OC(F)(F)F)cc2)c(=O)n(C)c1=O | -11.5
CCOC(=O)N1CCN(C(=O)CCc2nc3sc4c(c3c(=O)[nH]2)CCCC4)CC1 | -5.74
COc1ccccc1-n1c(SCC(N)=O)nc2sc3c(c2c1=O)CCC3 | -8.27
CCn1nc(C)c(CNC(=O)c2cc(COc3ccc(F)cc3Cl)on2)c1C | -11.3
COc1ccc2c(c1)c(N=NC(N)=S)c(O)n2CC(=O)c1ccccc1 | -3.76
CCNC(=S)N(Cc1cc2cccc(C)c2[nH]c1=O)C1CCCC1 | 0
COCCCNC(=O)c1c[nH]c2ccc(S(=O)(=O)N(C)c3ccccc3C)cc2c1=O | -10.8
CC(C)c1ccc(-c2cc(C(=O)N3CCOCC3)c3cc(Br)ccc3n2)cc1 | -10.5
O=C(Nc1cnn(C23CC4CC(CC(C4)C2)C3)c1)c1cnn2cccnc12 | 9.77
COc1cc(CCC(=O)OCC(=O)N2CCc3ccccc32)cc(OC)c1OC | -0.752
CC12CCC(C(=O)NNc3ccc([N+](=O)[O-])cc3)(OC1=O)C2(C)C (stereo not given) | 0
COC(=O)N/N=C/c1ccccc1OCCOc1ccc(OC)cc1 | -13.1
CCN(CC)c1ccc2c(Cl)c(Br)c(=O)oc2c1 | 48.9
CCCCC(=O)NC(c1ccco1)c1c(O)ccc2ccccc12 (stereo not given) | -3.08
C[C@@H]1Cc2c(O)c(O)cc(O)c2C(=O)O1 | -9.77
O=C(/C(=C/c1ccc(Cl)cc1)c1nc2ccccc2[nH]1)c1cccs1 | -3.28
CCOC(=O)Cc1csc(NC(=O)CSc2nnc(C(C)C)n2C)n1 | -24.6
C=CCN1C(=O)/C(=C/C(=O)OC)S/C1=N\NC(=O)c1ccccc1 | -6.92

Compound | activation [%]
COc1ccc(C(=O)N2CCCC2(C#N)c2ccccc2)cc1[N+](=O)[O-] (stereo not given) | -8.2
COc1ccc(CCn2c(S)nc3ccccc3c2=O)cc1 | -3.85
CSc1nc(SCC(=O)O)c2c3c(sc2n1)COC(C)(C)C3 | -10.5
Nc1nc2ccccc2cc1-c1cccs1 | 17.2
O=C(c1ccc(F)cc1)c1ccc(N2CCCCC2)cc1 | 9.02
Cc1cc(C)n2nc(C(=O)OCCOc3ccc(F)cc3)nc2n1 | -13.1
CN(C)C(=O)c1nc2ccc(Cl)cn2c1CNCc1cccc(OC(F)(F)F)c1 | -11.3
CCN(CC)CCNC(=O)CCc1c(C)nc2c(c(C)nn2-c2ccc(C)cc2)c1C | 17.7
CCCCn1c2c(c(=N)c3ccccc31)CCC2 | -16.4
O=C1C(Cl)=C(Nc2ccc3cn[nH]c3c2)C(=O)c2ccccc21 | -29.2
Cc1ccc(C2(C)NC(=O)N(CC(=O)Nc3ccccc3N3CCCC3)C2=O)cc1 (stereo not given) | -10.7
CCCN1C2CCCC1CC(NC(=S)Nc1cccc(C)c1C)C2 (stereo not given) | 5.38
CNC(=O)/C=C/c1cc(C(=O)c2ccc(Cl)cc2Cl)cn1C | -13.1
Cc1ccc(C(=O)N/C(=C\c2ccco2)C(=O)NC2CCS(=O)(=O)C2)cc1 (stereo not given) | -5.26
O=C(Nc1ccccc1Oc1ccccc1)c1cccs1 | 4.1
Cc1ccc(-c2noc(CCC(=O)NC3CCN(Cc4ccccc4)CC3)n2)cc1 | -3.28
C/C=C\C=C/C(=O)Nc1cccc(C2=NOC3(C2)C[C@@H](C(N)=O)N(C(=O)COc2ccc(Cl)cc2)C3)c1 (stereo not given in full) | -11.5
O=C(CNCc1cccs1)Nc1ccc(OC(F)(F)F)cc1 | 0
CCC12CN(C(=O)c3ccc([N+](=O)[O-])cc3)CC(CC)(CN(C(=O)c3ccc([N+](=O)[O-])cc3)C1)C2=O | 0
CCn1nc(C)c(/C=N/NC(=O)Cn2cncn2)c1C | 10.7
